Screens (PubChem BioAssay)
Measles CPE = protection of cells from measles virus; Measles virus-infected cells, CPE protection, absorbance; protection (pct of control), % at 4 µM; actives 1.5% (n = 140,000); in the data active means protection mostly above about 24%, no sharp cut-off; inactive means mostly below about 26%
MT1-MMP txn act = activates MT1-MMP transcription; HT1080 MT1-MMP promoter luciferase reporter, luminescence, overnight; stronger effect = higher value; activation factor at 10 µM; actives 0.16% (n = 86,000); AID 750;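 active means activation factor of at least 2 for MT1-MMP transcription at 10 µM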
Smad3 FoxH1 inh = Smad3 (human) transcription factor binding inhibition; P84022; TR-FRET Smad3/Dy647-FoxH1 peptide binding, europium anti-His; inhibition, % at 25 µM; actives 0.29% (n = 88,000); AID 630;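 active means compounds that reduce the energy-transfer binding signal between the protein and its labelled peptide by more than half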;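 further: 0% = Smad3 plus labelled peptide maximal FRET and 100% = peptide-only background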
Target sequence (P84022 whole entry, looked up): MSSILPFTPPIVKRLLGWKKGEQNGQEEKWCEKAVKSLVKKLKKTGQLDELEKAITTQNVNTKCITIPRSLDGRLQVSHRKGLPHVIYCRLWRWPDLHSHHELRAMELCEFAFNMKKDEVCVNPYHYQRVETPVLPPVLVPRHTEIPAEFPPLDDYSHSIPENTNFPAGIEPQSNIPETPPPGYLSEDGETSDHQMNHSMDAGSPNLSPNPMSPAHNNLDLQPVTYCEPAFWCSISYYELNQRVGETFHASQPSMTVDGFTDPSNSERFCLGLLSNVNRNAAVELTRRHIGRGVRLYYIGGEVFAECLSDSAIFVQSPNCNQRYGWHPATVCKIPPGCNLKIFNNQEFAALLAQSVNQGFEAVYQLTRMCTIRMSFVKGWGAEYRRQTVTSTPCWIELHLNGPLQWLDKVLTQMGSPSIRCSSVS
* hit, by the source's call; / = not tested or not shown; [ ] = dose if it differs, or a comment. Shown are actives, neighbours in structure and some others; about 1.7% of the full set was active somewhere.

SMILES	Measles CPE	MT1-MMP txn act	Smad3 FoxH1 inh
Cn1ncc2c(NCCc3ccccc3)nc(Cl)nc21	/	/	-8
Cc1ccc(NC(=O)C(C)c2ccc([N+](=O)[O-])cc2)cc1Cl (stereo not given)	27	/	/
CCNc1nnc(-c2ccc(C)cc2)o1	39*	1.3	0
CC(C)Sc1nnc([C@H](Cc2c[nH]c3ccccc23)NC(=O)OC(C)(C)C)o1	22	1.2	-11
COC(=O)C1C/C(=N\NS(=O)(=O)c2ccc(C)cc2)c2ccsc2C1 (stereo not given)	8	/	/
C[N+](C)(C)c1ccc([C@H](N)C(=O)O)cc1	/	/	-1
O=P(N[C@@H](c1ccccc1)[C@@H]1C[C@H]1CCO)(c1ccccc1)c1ccccc1	/	1.3	/
COCCCNC(=O)CCc1ccc(S(=O)(=O)Nc2ccc(C)cc2)cc1	8	1	1
CCC(C)(C)C(=O)Nc1ncc(S(=O)(=O)c2ccc([N+](=O)[O-])cc2)s1	53*	1.2	-5
O=C1c2cccnc2-c2ncccc21	46*	1.1	15
Cc1cc([N+](=O)[O-])ccc1NC(=O)Cc1ccc(F)cc1	53*	/	/
CCN1CCC(O)([C@H](C(=O)O)c2ccccc2)CC1	/	/	-14
O=c1cc(N2CCCCC2)c(-c2ccccc2)nn1Cc1ccccc1Cl	21	/	/
COc1ccc(C(=O)Nc2ccc(/C(C)=N/NC(=O)c3ccccc3O)cc2)cc1OC	45*	/	/
Cc1sc(NC(=O)c2ccco2)c(C(c2cccnc2)N2CCN(c3ccc(F)cc3)CC2)c1C (stereo not given)	2	/	-17
Cc1ccc(NC(=O)C2C(C(=O)O)C3C=CC2C32CC2)cc1 (stereo not given)	13	1	2
c1cncc(CSc2ncnc3nc[nH]c23)c1	/	/	4
O=C(N/N=C/c1ccc2c(c1)OCO2)c1ccccn1	92*	/	/
CCCCNC(=O)C(Sc1ccccc1)c1ccccc1 (stereo not given)	8	/	/
CCOC(=O)c1sc(NC(C)=O)nc1-c1ccccc1	18	1.2	-17
Cn1c(C(=O)NCc2cccs2)cc2oc3ccccc3c21	48*	1	/
COC(=O)c1ccc2c(c1)NC(=O)C1CCCN21 (stereo not given)	34	1.1	56*[fluorescence artefact?]
CCc1cc(OCCCCNCc2ccccc2)ccc1Cl	2	/	/
COc1cccc(C(=O)NC2CC3CCCC(C2)N3CC(=O)Nc2ccc(N(C)C)cc2)c1 (stereo not given)	11	1.1	-7
Cc1ccc(NC(=O)Cc2noc3ccccc23)c(C)c1	21*	/	/
SMILES	Measles CPE	MT1-MMP txn act	Smad3 FoxH1 inh
Cc1ccccc1C(=N)c1ccccc1Cc1cccc2ccccc12	/	/	-5
COC(=O)c1cn(NC(=O)/C=C/c2cc(OC)ccc2OC)c(=O)c2ccccc12	6	/	/
c1cn(C23CC4CC(CC(C4)C2)C3)cn1	7	1	0
COC(=O)CNC(=O)[C@@]1(C)C=C[C@@H](Cc2ccccc2)N1C(C)=O	/	1.1	/
Cc1cccc(/C=C2\CCC(=C3SCCCS3)C2=O)c1	19	/	/
COC(=O)[C@@]1(Cc2ccc(OC)cc2)[C@H]2c3cc(C(=O)N(C)C)n(Cc4ccccn4)c3C[C@H]2CN1C(=O)c1ccccc1	/	1.1	/
O=C(COc1ccc(Br)cc1)N1CCN(c2ccccc2)CC1	35*	1	6
Cc1cc(=Nc2ccc3c(c2)c(N)cc(C)[n+]3C)nc(N)n1C	/	/	-1
[N-]=[N+]=NC[C@@H]1O[C@H](n2cnc3c(N)ncnc32)[C@@H]2O[C@@H]21	/	/	3
O=c1[nH]c(C2CCCN(S(=O)(=O)c3ccc(F)cc3)C2)nc2c1nnn2Cc1ccccc1 (stereo not given)	14	1	0
O=C1C[C@@H](c2ccc(O)cc2)Oc2cc(O)cc(O)c21	31*	/	/
O=C(COc1ccccc1)n1nc(-c2ccc(Cl)cc2)nc1NCc1ccco1	40*	1.2	-1
COc1cccc(C2NC(C)(C(=O)O)C3C(=O)N(C(C)C)C(=O)C23)c1O (stereo not given)	29*	1.1	-1
CC(=O)OC[C@H]1O[C@H](C/C=N/OC[C@@H](O)[C@H]2O[C@@H]3OC(C)(C)O[C@@H]3[C@H]2O)C=C[C@@H]1OC(C)=O	5	/	/
O=C(C[N+]12CN3CN(CN(C3)C1)C2)c1ccc(-c2ccccc2)cc1	/	/	77*
CC(C)(C)c1cc(C(=O)O)n[nH]1	3	1.2	1
CC(=O)CSc1nc2ccccc2o1	21	1.4	8
OCCCc1nc2n(n1)C(c1cccs1)C=C(c1ccccc1)N2 (stereo not given)	64*	/	5
O=C(O)c1ccccc1-c1nc2ccccc2c(=O)[nH]1	26	1.3	5
O=C1C(=C2SCCCS2)CC/C1=C\c1ccc(F)cc1	44*	/	/
Nc1ccc(Sc2ccccc2CC(=O)O)cc1	5	/	/
Cc1ccc(NS(=O)(=O)c2ccc(OCC(=O)NCc3ccco3)cc2)cc1	53*	1	10
O=C(C[C@@H](c1ccccc1)N1CCCCC1)c1ccccc1	/	/	7
O=C1C(=O)c2ccccc2C(O)=C1C(CCc1ccccc1)C1=C(O)c2ccccc2C(=O)C1=O	/	/	-10
O=C(NCC1CCCO1)c1ccc(COCC(F)(F)C(F)F)cc1 (stereo not given)	2	1.7	13
SMILES	Measles CPE	MT1-MMP txn act	Smad3 FoxH1 inh
CC(=O)N(Cc1cc(=O)[nH]c2ccccc12)c1ccccc1	14	1.2	2
CN(C)Cc1cc(CN(C)C)c(O)c(CCc2ccccc2)n1	5	1.1	9
COC(=O)CNC(=O)C1(C)C=CC2(CCCCC2)N1C(C)=O (stereo not given)	/	1.2	/
COC(=O)[C@@]1(Cc2ccc(F)cc2)[C@H]2c3cc(C(=O)N4CCCC4)n(CC4CC4)c3C[C@H]2CN1C(=O)c1ccccc1	/	1.1	/
CN1CC[C@@H](CN2c3ccccc3Sc3ccccc32)C1	/	/	7
COc1ccc(-c2noc(=O)[nH]2)cc1	5	/	/
Cc1ccc(N2CCN(CCC(=O)O)CC2)cc1	/	/	-1
O=C(O)[C@@H](O)[C@@H](O)[C@H](O)[C@H](O)CO	/	/	-2
NS(=O)(=O)c1ccc(N=Nc2ccc[nH]c2=O)cc1	/	/	43
Cn1cccc1C(=O)C(=O)Nc1cc(Cl)cc(Cl)c1	15	/	/
Clc1cccc(Cl)c1Cn1cnc2c(N3CCCCCC3)ncnc21	33*	1.2	0
CCSCCCC(=O)O	/	/	1
CCOc1ccc(C(=O)NCC(=O)OC2CCOC2=O)cc1OCC (stereo not given)	42*	1	3
Cc1ccc(NC(=O)CN(C)C(=O)CCC(=O)c2cccs2)cc1	17	/	/
COCCn1c(SCC(=O)N2CCC(C)CC2)nc2ccccc2c1=O	21	1.2	6
CC(C)C(C)NC(=O)COc1ccc(-c2ccccc2)cc1 (stereo not given)	18	1	-4
O=C(NCc1ccccc1)c1c[nH]c2cc3c(cc2c1=O)OCCO3	15	2.2*	4
O=C(CNC(=O)c1ccccc1F)OC(C(=O)Nc1cc(C(F)(F)F)ccc1Cl)c1ccccc1 (stereo not given)	1	/	/
O=C(COC(=O)COc1ccccc1)Nc1ccc(OC(F)(F)F)cc1	5	1.1	-8
CCOc1ccc(/C(O)=C2/C(=O)C(=O)N(CC3CCCO3)C2c2ccc(C)o2)cc1 (stereo not given)	46*	1.1	11
N#CCOc1nc(N2CCCC2)nc(N2CCCC2)n1	12	1.1	9
OCCN(CCO)c1ncnc2nc[nH]c12	/	/	8
Cc1cc(C)n2nc3ccccc3c2n1	4	1.2	-5
CCCCOc1ccc(Cc2n[nH]c(=S)n2N)cc1	40*	/	/
Cn1c(=O)c2[nH]c(CCCCc3nc4c([nH]3)c(=O)n(C)c(=S)n4C)nc2n(C)c1=S	/	/	0
Cc1cccc(C)c1OCCn1nc(C(=O)O)c2ccccc2c1=O	3	1.1	15
